Screening results as filed in PubChem BioAssay.
Rows were chosen to be rich in hits. Some 13% of all compounds tested hit in one or more screens of this group.
LMNA splice mod: qHTS Assay for Modulators of Lamin A Splicing. hit rate 0.01% among 200,000. AID 1487, 2009. HeLa LMNA splicing GFP/RFP minigene ratio, 48 h. Potency, µM (doses to about 46.1 µM), for inactives: at the highest dose ratio change, negative = inhibition, most hits filed as inhibitors; active means well fitted inhibition curve with a large enough effect in the signal ratio, with a control signal flat, not every such curve was filed as active; inconclusive means small, poorly fitted or top-dose-only effect, or effect the other way, or a change in a side signal; the % refers to the signal ratio; further: potency means the concentration at half of the fitted maximal effect; on the % scale 0 is the no-effect control and ±100 the full control effect
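Read-out is the ratio of GFP to DsRed2 object intensity, acquired by 488 nm laser-scanning cytometry on HeLa lamin A-EGFP minigene reporter cells. Compound incubation 48 hrs at 37 °C in Opti-MEM with 2% FBS; DMSO 0.5% final.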
Sfp inh: qHTS Assay for Inhibitors of Bacillus subtilis Sfp phosphopantetheinyl transferase (PPTase); Potency, µM, for inactives: largest response in the series, negative = inhibition, usual class: inhibitors; 4'-phosphopantetheinyl transferase ffp (Bacillus subtilis), Q9F4F7; hit rate 3.5% among 310,000; Biochemical Sfp PPTase activity, qHTS; AID 1490, 2009;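 further: the enzyme is Sfp with the accession as filed and its product quenches rhodamine fluorescence; potency means the concentration at half of the fitted maximal effect; 0% = enzyme reaction without inhibitor and -100% = no enzyme wells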
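Fluorescence-quenching assay: 15 nM Sfp-PPTase preincubated 15 min at room temperature with compound, then 5 uM rhodamine-CoA and 12.5 uM BHQ-2-labelled YbbR peptide added. Fluorescence (ex 525/em 598 nm) read at start and after 30 min; difference gives rate.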
ALDH1A1 block: qHTS Assay for Inhibitors of Aldehyde Dehydrogenase 1 (ALDH1A1). Aldehyde dehydrogenase 1A1 (Homo sapiens), P00352. Purified ALDH1A1, NADH fluorescence, propionaldehyde substrate. Potency, µM (highest dose often 75.3 µM), without a hit: at the highest dose activity, negative = inhibition, most hits filed as inhibitors. hit rate 7.3% among 220,000; active means well fitted inhibition curve with a large enough effect, not every such curve was filed as active; inconclusive means small, poorly fitted or top-dose-only effect, or another doubt; inactive means no such curve, though single readings can be large or run the other way;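 further: potency means the concentration at half of the fitted maximal effect; plate controls were no enzyme wells and a reference inhibitor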
G9a inh: qHTS Assay for Inhibitors of Histone Lysine Methyltransferase G9a; Histone-lysine N-methyltransferase EHMT2 (Homo sapiens), Q96KQ7; G9a H3K9 monomethylation, AlphaScreen, 2 h; Potency, µM (highest dose often 102 µM), inactives show at the top dose activity, negative = inhibition, actives largely listed as inhibitors; hit rate 8.8% among 350,000; AID 504332, 2011; further: potency means the concentration at half of the fitted maximal effect; on the % scale 0 is the no-effect control and ±100 the full control effect; nearly all actives have a fitted effect of over 75% in size
Target sequence (Q96KQ7 913-1193 limits assumed): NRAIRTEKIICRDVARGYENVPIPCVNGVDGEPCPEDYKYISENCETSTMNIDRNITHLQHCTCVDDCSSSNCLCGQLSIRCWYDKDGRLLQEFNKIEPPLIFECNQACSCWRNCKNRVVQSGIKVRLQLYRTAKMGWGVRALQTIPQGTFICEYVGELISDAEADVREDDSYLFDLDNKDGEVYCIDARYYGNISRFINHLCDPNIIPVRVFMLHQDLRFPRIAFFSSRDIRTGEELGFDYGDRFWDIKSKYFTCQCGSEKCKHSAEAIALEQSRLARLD
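Quantitative HTS format: methyltransferase activity on a biotin-tagged H3K9 peptide is measured by AlphaScreen, using a rabbit anti-monomethyl-H3K9 antibody with streptavidin donor and anti-IgG acceptor beads. Final levels are 20 nM enzyme, 500 nM peptide, 20 uM SAM; 2 h RT.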
KDM4E inh: qHTS Assay for Inhibitors of Human Jumonji Domain Containing 2E (JMJD2E); Lysine-specific demethylase 4E (Homo sapiens), B2RXH2; JMJD2E catalytic domain, FDH-coupled NADH fluorescence (FDH is formaldehyde dehydrogenase); Potency, µM (titrated, usually from 57.1 µM), without a hit: at the highest dose activity change, negative = inhibition, actives largely listed as inhibitors; hit rate 1.6% among 230,000; AID 2147, 2009; active means well fitted inhibition curve with a large enough effect, not every such curve was filed as active; inconclusive means small, poorly fitted or top-dose-only effect, or another doubt; inactive means no such curve, though single readings can be large or run the other way;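 further: potency means the concentration at half of the fitted maximal effect; 0% = wells with enzyme and -100% = buffer wells without enzyme; nearly all actives have a fitted effect of over 50% in size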
miR-21 act: qHTS Assay for Modulators of miRNAs and/orActivators of miR-21 | HeLa miR-21 FLuc reporter, luciferase, 48 h | Potency, µM (top dose mostly 38.3 µM), for inactives: top-dose activity change, positive = activation, most hits filed as activators | 340,000 tested, under 10 active;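 further: % of control where 0% means no effect; miR-21 action dims this reporter so a rising signal means less miR-21 action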
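Luminescence from a firefly luciferase reporter carrying a miR-21 binding site downstream, stably expressed under a CMV promoter in HeLa cells that make miR-21 endogenously, reports miRNA modulation after 48 h compound exposure up to approximately 40uM final.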
* = called active by the depositor; ? = inconclusive; / = no result shown; [ ] = dose if it differs, or a comment. Unless noted, the call rests on the fitted dose curve; in most records, active means well fitted curve in the direction sought with a large enough effect; inconclusive means small, poorly fitted or top-dose-only effect, or another doubt; inactive means no such curve, though single readings can be large; an effect the other way counts as inactive or inconclusive.

SMILES	LMNA splice mod	Sfp inh	ALDH1A1 block	G9a inh	KDM4E inh	miR-21 act
O=C(NC(=S)Nc1cc([N+](=O)[O-])ccc1Cl)c1ccccc1	?	56µM*	8.9µM*	12%[12.7 µM]	3%	-29%
COc1ccc(NC(=S)NNC(=O)c2cccs2)cc1	?	23%	?	40µM*	11%	-60%
COc1ccc(CC(CC(=O)O)C(=O)NCc2ccccc2)cc1 (stereo unspecified)	10%[46 µM]	5%	6%	56µM*	8%	-3%
COc1cccc(C(=O)NCCS(=O)(=O)NCc2cccs2)c1	/	/	/	35µM*	/	/
Cc1ccc(-n2c(Cc3cccs3)nnc2SCC(=O)Nc2ccc(S(N)(=O)=O)cc2)cc1	10%	10%	?	45µM*	-1%	10%
C/C(=N\NC(=O)c1ccccc1-n1cccc1)C1CC1	-16%	4%	4µM*	-11%	5%	-3%
CCN(CC(=O)Nc1sc2c(c1C#N)CCCC2)Cc1nc2ccccc2c(=O)[nH]1	-17%[46 µM]	-12%	?	-5%	0%	-15%
CCn1cc(C(=O)NC2CCCCCC2)c(=O)c2ccc(C)nc21	/	3%	/	1%[0.501 µM]	/	-1%
Cc1ccc2[nH]c(=O)c(CN(Cc3cccnc3)Cc3nnnn3CCN3CCOCC3)cc2c1	14%	8%	?	-5%[12.7 µM]	?	-1%
O=C1CC(N2CCN(c3ccccc3)CC2)C(=O)N1c1ccc(Cl)cc1 (stereo unspecified)	/	24%	/	0%[0.501 µM]	/	-7%
O=C(NC(NNc1ccc([N+](=O)[O-])cc1)(C(F)(F)F)C(F)(F)F)c1ccc(F)cc1	?	-6%	?	13µM*	0%	29%
O=C(Cn1ncc2c3ccccc3n(Cc3ccccc3)c2c1=O)NCCCN1CCCCC1	/	/	/	0%[59 µM]	/	-2%
Cc1ccc(OCC(=O)Nc2ccc(Cl)c(-c3nc4ncccc4o3)c2)c(C)c1	?	/	/	-6%[59 µM]	/	-6%
CCOC(=O)c1c(NC(=O)c2cc3ccccc3c(=O)o2)sc2c1CCCC2	/	/	/	-2%[59 µM]	/	0%
COc1ccc(C2C(C(=O)N3CCCCC3)c3ccccc3C(=O)N2C)cc1 (stereo unspecified)	2%	3%	14µM*	-27%	-26%	2%
C=CCc1ccccc1OCCSc1nc2ccc([N+](=O)[O-])cc2s1	-3%	-3%	?	20µM*	-7%	1%
CC(C)(C)OC(=O)N/N=C/c1cccn1-c1ccc([N+](=O)[O-])cc1	/	10%	?	8.9µM*	-16%	-3%
CCN(CC(=O)Nc1c(F)cccc1F)C(=O)c1cccnc1Sc1ccccc1	/	/	/	-37%	/	/
Nc1sc2c(c1C(=O)NCCc1ccccc1)CCC2	/	?	20µM*	/	0%	-27%
CCN1CCN(c2cc(C)c3cc(NC(=S)NCc4cccs4)ccc3n2)CC1	/	7%	-14%	45µM*	?	3%
CC(C)c1ccc(O)c(NC(=O)c2cccnc2)c1	-5%	-11%	2%	?	5%	-3%
CC1CCCN(S(=O)(=O)c2ccc(S(=O)(=O)N3CCCC3)cc2)C1 (stereo unspecified)	/	5%	/	-4%	/	3%
O=C1C(Nc2ccccc2)=C2CCCC=C2N1c1ccccc1	/	15%	13µM*	?	13%	-60%
COC(=O)CC/C(C)=N\Nc1ccc([N+](=O)[O-])cc1[N+](=O)[O-]	11%	13%	-3%	-25%[59 µM]	6%	-4%
Nc1ccc(Nc2ccccc2)c(Cl)c1	7%	-23%	14µM*	?	-8%	-16%
CCOC(=O)/C(=N/Nc1ccc(Cl)cc1)Sc1nnnn1-c1ccc(C)cc1	?	-11%	1%	-5%[59 µM]	8%	2%
Cc1cccc(N2CCN(C(=O)Cn3nc(C)c4sc5ccccc5c4c3=O)CC2C)c1 (stereo unspecified)	/	/	/	-12%[59 µM]	/	-7%
